An excerpt weighted towards active compounds, which were near 4.1% of everything screened.
Peg3 promoter = Peg3 promoter activity inhibition. HeLa PEG-Prom luciferase reporter, luminescence, overnight. inhibition, % at 20 µM. 360,000 compounds, 1.7% hits. AID 588405;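 active means inhibition of at least 50% at 20 µM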
TRPM1 prom inh = MITF TRPM1 promoter inhibition in SK-MEL-5 cells; SK-MEL-5 TRPM1 promoter luciferase, 24 h; inhibition, % at 12.5 µM; 330,000 compounds, 0.83% hits; AID 488899;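 active means mean inhibition across replicates of 60% or more, whatever share of single replicates reaches that level; inconclusive means some that reach 60%, reason not given; inactive means mean inhibition across replicates below 60%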
EBV LMP1 NFkB = inhibitors of Epstein-Barr LMP1-induced NF-kappaB reporter; AID 504558; inhibition, % at 12.5 µM; LMP1-induced NF-kappaB luciferase reporter cells, luminescence; 350,000 compounds, 0.69% hits; in the data active means inhibition above about 41%; inconclusive means no clear call, values can overlap the other calls;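 further: 0% = neutral control wells and 100% = reference inhibitor control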
Shn3 3UTR inh = reduces Shn3 3'UTR luciferase signal in osteoblasts; Clone20 osteoblast Shn3 3'UTR firefly luciferase, 24 h; inhibition, % at 12.5 µM; 360,000 compounds, 0.52% hits; AID 588674;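 active means mean inhibition of at least 75% with every replicate also reaching 75%; inconclusive means mean inhibition at least 75% but some replicate below; inactive means mean inhibition below 75%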;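 further: 0% = median of neutral control wells and 100% = pilot-screen positive control compound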
TWEAK-Fn14 inh = TWEAK-Fn14 signaling inhibition; TWEAK-stimulated Fn14 reporter cells, luciferase luminescence, 8 h; inhibition, % at 10 µM; 360,000 compounds, 2% hits; AID 1159606; in the data active means inhibition above about 50%
TROY signal inh = TROY signaling inhibition; AID 1347056; inhibition, % at 10 µM; Q293 LMP1-TROYcd NF-kB luciferase reporter, 4 h; 360,000 compounds, 0.98% hits;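 active means compounds whose plate-normalised and pattern-corrected inhibition of the luciferase reporter signal at the single screening dose is 50% or more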
* hit, by the source's call; ? = inconclusive; / = not tested or not shown.

SMILES	Peg3 promoter	TRPM1 prom inh	EBV LMP1 NFkB	Shn3 3UTR inh	TWEAK-Fn14 inh	TROY signal inh
FC(F)(F)c1cccc(N2CCN(CC3CC=CCC3)CC2)c1 (centres undefined)	10	1	-5	9	2	1
Cc1ccc2c(=O)[nH]c(Cc3ccccc3C(=O)O)nc2c1	-4	12	11	-2	24	42
CCCCCCCCCCOC(=O)Cn1c(COc2ccccc2C)[n+](C)c2ccccc21	107*	5	18	?	92*	52*
CN(CCCC(=O)N1CCCC(C(N)=O)C1)S(=O)(=O)c1ccc(F)cc1 (centres undefined)	-2	-2	2	3	68*	-7
Cc1ccc(C)c(N2CCN(CCCNC(=O)Cn3cccc3C(=O)c3ccccc3C)CC2)c1	107*	57	-1	27	19	-2
Cc1ccc(C23CC4CC(CC(CN)(C4)C2)C3)cc1	103*	12	-21	13	1	-8
O=C(Nc1nc2ccccc2s1)c1ccccc1	-168	15	-27	-28	50*	1
Cc1ccc(-c2nc3ccc([N+](=O)[O-])cc3[nH]2)cc1	-118	-14	-32	-11	51*	17
O=C(N/N=C/c1ccc([N+](=O)[O-])o1)c1sc2ccccc2c1Cl	40	78*	-4	20	9	11
CC(c1ccccc1)N1C(=O)c2cccnc2C1=O (centres undefined)	7	-2	2	-3	4	14
CC(C)(C)c1ccc(S(=O)(=O)/N=C2\C=C(NS(=O)(=O)c3ccccc3)C(=O)c3ccccc32)cc1	29	6	2	-7	14	11
N#Cc1c(SCc2ccccc2)nc(N2CCOCC2)c2c1CCCC2	42	0	-8	31	10	-10
COc1ccc2[nH]c3c(N4CCC(O)(c5cccc(C(F)(F)F)c5)CC4)ncnc3c2c1	57*	35	30	24	75*	64*
CCCCN1CC[C@H]2C=CC[C@@H](C(=O)Nc3nccs3)[C@H]2C1=O	16	0	8	-8	-4	2
CCn1c2ccccc2c2cc(NC(=O)c3coc(=O)c(Br)c3)ccc21	49	/	/	-14	74*	-29
O=C(C(=O)c1cc(Br)ccc1O)c1cc(Br)ccc1O	21	13	0	13	34	66*
O=[N+]([O-])c1ccc(/C=N/Nc2cc(Cl)nc(-c3ccccc3)n2)cc1	11	14	85*	5	-63	-8
C=CCn1c(C)cc(C(=O)COC(=O)c2ccc(N)c([N+](=O)[O-])c2)c1C	-277	-56	-19	-31	35	7
O=C(O)/C=C\C(=O)Nc1ccc(F)c(F)c1F	10	0	7	-1	-2	11
CS(=O)(=O)c1ccc(C(=O)OCC(=O)N2CCN(CCC3CCCCC3)CC2)cc1[N+](=O)[O-]	97*	/	/	96*	79*	34
C[C@H](CO)N1C[C@H](C)[C@@H](CN(C)C(=O)c2ccccc2)OCc2cn(nn2)CCCC1=O	-20	/	1	-3	9	-9
NC(=O)[C@@H]1CC2(CC(c3cccc(NC(=O)COc4ccc(Cl)cc4)c3)=NO2)CN1C(=O)COc1ccc(Cl)cc1 (some centres undefined)	15	24	20	64	82*	46
OC(c1ccccc1)C(O)C(c1ccccc1)N1CCCCC1 (centres undefined)	6	-21	-8	92*	5	-7
O=[N+]([O-])c1ccc2nc(Cl)nc(-c3ccccc3)c2c1	20	14	7	-77	20	-18
Cc1nc2cc(N3CCCCC3)c(NC(=O)c3ccncc3)cc2c(=O)n1Cc1ccccc1	86*	5	5	-5	-10	-10
SMILES	Peg3 promoter	TRPM1 prom inh	EBV LMP1 NFkB	Shn3 3UTR inh	TWEAK-Fn14 inh	TROY signal inh
O=C(/C=C/c1ccccc1)NC(NC(=S)Nc1ccc(Cl)cc1)C(Cl)(Cl)Cl (centres undefined)	38	55	38	?	67*	42
Cc1[nH]n(-c2ccccc2)c(=O)c1N=Nc1c(O)cc(S(=O)(=O)N(C)C)c2ccccc12	62*	58	23	80	88*	49
Cc1ccc(-c2n[nH]c(=S)n2/N=C/c2ccncc2)cc1	-6	-1	6	15	72*	27
COCCCNC(=O)c1ccccc1Oc1ccccc1	3	3	2	43	-2	9
O=C(CN1C(=O)NC2(CCCc3ccccc32)C1=O)c1ccc(F)c(F)c1 (centres undefined)	-7	-3	7	32	12	-3
O=C(Nc1cccc(F)c1)C1CCN(C(=O)N2CCOc3ccccc32)CC1	5	-7	84*	-21	9	13
Cc1onc(-c2ccccc2Cl)c1C(=O)N(C)Cc1ccccc1	14	-8	3	-1	1	-5
O=C(NCc1ccccc1Br)c1cccs1	-16	/	/	2	-3	-2
O=C(Nc1ccc(Cl)c([N+](=O)[O-])c1)C(Sc1ccccc1)c1ccccc1 (centres undefined)	53*	-4	21	47	94*	55*
O=C(CSc1nc2ccc(Cl)cc2[nH]1)NC1CCCc2ccccc21 (centres undefined)	34	14	-4	14	63*	52*
Cc1cccc(-c2cc3c(nn2)-c2ccccc2C3=O)c1	-125	-21	-1	-3	50*	-42
CC(=O)c1cc2ccc(O)cc2oc1=O	10	18	-5	/	-15	5
CC(=O)Nc1cccc(C(=O)NCCc2ccco2)c1	-97	-58	-16	-39	-10	-29
CS(=O)(=O)c1ncc(Cl)c(C(=O)Nc2ccc3ccccc3c2)n1	106*	104*	27	96*	82*	65*
COc1cc(CCc2ccccc2)c(C(=O)O)c(O)c1CC=C(C)C	14	-1	10	-3	25	38
COc1ccc(-c2cc3cc4c(cc3cn2)OCO4)cc1	-124	-21	-17	-20	54*	17
O=C(O)CSc1nc2sc3c(c2c(=O)n1Cc1ccccc1)CCCCC3	-133	-45	-20	-48	51*	57*
CC1CCCCN1C(=O)c1cc2nc(-c3ccccc3)cc(-c3ccccc3)n2n1 (centres undefined)	32	4	6	-8	44	19
O=C(O)c1cc2ccccc2c(N=Nc2cccnc2)c1O	55*	?	9	-59	26	14
Cc1nnsc1C(=O)N/N=C/c1ccc2ccccc2c1O	44	69*	48*	81	54*	26
COc1ccc(N(C)S(=O)(=O)c2cccc(C(=O)NC3CCCCC3C)c2)cc1 (centres undefined)	102*	12	4	-6	1	-17
CCOC(=O)c1cnc(-n2nc(C)cc2C)nc1NNc1nc(-c2ccccc2)cc(-c2ccccc2)n1	41	62*	75*	92*	-2	14
O=C(c1ccsc1)N1CCCC(Nc2cccc(F)c2)C1 (centres undefined)	-7	1	-6	3	10	-2

Assay outcomes (PubChem)
